From PubChem BioAssay
SMN2 splice up – increases expression of the SMN2 splice variant | HEK293 SMN2-luciferase splicing reporter, luminescence, 30-36 h | Potency, µM (top dose mostly 46.1 µM), hits mostly activators | 2.8% of 210,000 active; also: nearly all actives have a fitted effect of over 55% in size
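HEK293 cells carry an SMN2 […]–luciferase reporter in which exon 7 inclusion puts luciferase in frame. Cells were plated 10-12 h before compound addition, then incubated 30-36 h at 37C. ONE-Glo luminescence was read; sodium butyrate at 4.5 mM final served as control.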
ELG1 genotox – induces genotoxicity in HEK293T cells with luciferase-tagged ELG1 | HEK293T ELG1-luciferase reporter, luminescence, 16 h | Potency, µM (top dose mostly 46 µM), usual class: activators | 1.3% of 330,000 active | AID 504466; also: nearly all actives have a fitted effect of over 60% in size
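Genotoxicity was scored as increased ELG1-luciferase reporter signal, measured by ONE-Glo luminescence (30 min, room temperature). Compound or vehicle exposure of the HEK293T reporter cells lasted 16 hr at 37°C.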
FLuc modulator – firefly luciferase modulation, counter-screen for miR-21 project. P08659. purified FLuc, Km substrates, luminescence inhibition. Potency, µM (series often up to 57.5 µM), usual class: inhibitors. 6.9% of 360,000 active. AID 588342; also: nearly all actives have a fitted effect of over 55% in size
Target sequence (P08659 whole entry, looked up): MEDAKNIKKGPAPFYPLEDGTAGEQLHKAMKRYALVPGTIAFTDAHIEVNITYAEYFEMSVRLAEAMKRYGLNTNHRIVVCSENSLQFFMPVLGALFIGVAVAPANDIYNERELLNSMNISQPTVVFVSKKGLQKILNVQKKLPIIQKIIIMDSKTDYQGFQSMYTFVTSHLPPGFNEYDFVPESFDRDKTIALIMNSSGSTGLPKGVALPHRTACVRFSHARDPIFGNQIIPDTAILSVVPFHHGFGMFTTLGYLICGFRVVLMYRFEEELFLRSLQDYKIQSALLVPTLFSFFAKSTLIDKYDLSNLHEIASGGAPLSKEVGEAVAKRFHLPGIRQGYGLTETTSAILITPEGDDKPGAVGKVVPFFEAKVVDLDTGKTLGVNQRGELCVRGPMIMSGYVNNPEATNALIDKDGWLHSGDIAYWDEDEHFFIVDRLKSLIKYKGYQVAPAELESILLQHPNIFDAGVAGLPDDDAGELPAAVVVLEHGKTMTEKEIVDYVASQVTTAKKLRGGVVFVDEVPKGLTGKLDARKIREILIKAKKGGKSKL
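Biochemical qHTS of compounds, final roughly 60 µM downward over six points, against 10 nM purified firefly luciferase using Km concentrations of substrates (10 uM D-luciferin, 10 uM ATP) in Tris acetate pH 7.5 buffer; luminescence output.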
Rab9 prom act – activators of Rab9 promoter; Huh7 Rab9 promoter-luciferase reporter, luminescence, 24 h; Potency, µM (doses to about 9.22 µM), most hits filed as activators; 2.8% of 320,000 active; AID 485297; also: nearly all actives have a fitted effect of over 60% in size
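Huh7 cells stably carrying a Rab9 promoter-luciferase reporter, 1500 cells per well in OP-MEM I with 10% FBS, treated with compound 24 hours at 37C. Luciferase activity read by luminescence after 10 minutes with Amplite reagent.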
NPC1 prom act – NPC1 promoter activation | Huh7 NPC1 promoter luciferase reporter, 24 h | Potency, µM (series often up to 9.22 µM), hits mostly activators | 2.4% of 320,000 active | AID 485313; also: nearly all actives have a fitted effect of over 60% in size
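Huh7 cells stably carrying NPC1 promoter–luciferase, plated in Opti-MEM with 10% FBS for 2 h, were exposed to compound in DMSO for 24 h at 37 °C; luciferase reagent was added for 10 min and luminescence read.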
Numbers stand for hits; 0 = inactive; ? = inconclusive; - = no result shown; [ ] = another dose, or the depositor's remark. Hits are enriched below; roughly 7.4% of the tested compounds scored in any of these assays. Calls follow the shape of the dose curve; as a rule, active = well fitted curve in the direction sought with a large enough effect; inconclusive = small, poorly fitted or top-dose-only effect, or another doubt; inactive = no such curve, though single readings can be large; an effect the other way counts as inactive or inconclusive.

SMILES	SMN2 splice up	ELG1 genotox	FLuc modulator	Rab9 prom act	NPC1 prom act
COc1ccc(NC(=O)NCCC2=CCCCC2)cc1	13µM	?	?	2.8µM	4µM
NC(=O)C1CC(=O)N(c2ccc(OCc3ccc(F)cc3)cc2)C1 (stereo not drawn)	-	18µM	?	?	2.5µM
O=C(c1cccc(F)c1)N1CCC2(CCCN(Cc3nccs3)C2)CC1	0	-	-	-	-
CCN(CC)CC[n+]1ccc2c(C)c3[nH]c4ccc(O)cc4c3c(C)c2c1	0[9.22 µM]	-	-	-	-
OC[C@H]1O[C@H](n2cnc3c(N[C@H]4CCC[C@@H]4O)ncnc32)[C@H](O)[C@@H]1O	-	-	-	0	0
CCOc1cc2sc(N3CCC(C(=O)Nc4ccccc4C(=O)OC)CC3)nc2cc1Br	0	-	0	-	-
O=[N+]([O-])c1ccc(N/N=C/c2ccc[nH]2)cc1	0	0	?	0	0
O=C(COC(=O)c1cccs1)c1ccc2ccccc2c1	0	?	1.7µM	0	?
Cc1cc(NC(=O)C2CCN(S(=O)(=O)c3ccc(Br)s3)CC2)ccc1Br	0	-	0	-	-
O=c1c2ccccc2n(Cc2cccc(F)c2)c(=O)n1Cc1ccccc1Cl	0	-	0	-	-
O=P(O)(O)OP(=O)(O)O	0[9.22 µM]	-	-	-	-
CC(C)c1ccc(NC(=O)C2(C)Cc3ccccc3C(=O)O2)cc1 (stereo not drawn)	0	-	0	-	-
CCOc1ccc(/C=N/Nc2nc(C)cs2)c(O)c1	-	0	3.8µM	1.8µM	1.6µM
Cc1ccc(S(=O)(=O)N/N=c2\oc3ccccc3cc2C(=O)Nc2cccc(C)c2)cc1	0	0	0	0	0
COc1ccc(Br)cc1CNC(=O)CN1CCSc2ccccc21	-	-	0	-	-
CN(C(=O)Nc1cn(C)c(=O)c2ccccc12)c1ccccc1	-	-	0	-	-
COc1ccc(CNC(=O)c2cnc3ccc(C)cn3c2=O)cc1	0	-	0	-	-
CC(C)c1ccc(-n2nc3ccc(N)cc3n2)cc1	-	?	0.15µM	0.45µM	0.89µM
COc1ccc(/C=C/C(=O)Nc2cccc(F)c2)cc1	3.98µM	-	0.849µM	-	-
O=C(Nc1nc2ccccc2[nH]1)c1ccc(Cl)c([N+](=O)[O-])c1	13µM	?	?	0	0
CNc1nc(-c2ccccc2)[n+](-c2ccc(C)cc2)s1	-	0	6.7µM	0	0
COc1ccc(/C=C2/SC(=S)N(CCC(=O)O)C2=O)cc1	0	0	5.4µM	0	0
CCOC(=O)Cc1ccc2sc(-c3ccccc3)nc2c1	16µM	6.5µM	0.48µM	1.6µM	3.2µM
Cc1cccc(OCC(=O)Nc2nc3ccc([N+](=O)[O-])cc3s2)c1	0	0	0	0	0
O=C(Nc1cnc2ccccc2c1)c1ccncc1	0	2.31µM	12µM	3.16µM	1.78µM
SMILES	SMN2 splice up	ELG1 genotox	FLuc modulator	Rab9 prom act	NPC1 prom act
Cc1ccc(C=Nc2ccc(N(C)C)cc2)o1	0	20.6µM	0.269µM	0	0
CCCCOC(=O)c1ccc(NC(=O)c2cc(=O)c3ccccc3o2)cc1	0	-	0	-	-
CCCCC=O	0	-	-	-	-
CCOc1ccc(-c2cc(CCCC(=O)NCCc3ccc(OC)c(OC)c3)no2)cc1	0	-	10.7µM	-	-
Cc1ccc(OCC(=O)NCC(=O)Nc2ccc(F)cc2)c([N+](=O)[O-])n1	0	0	0	0	0
COc1ccccc1C(=O)N/C(N)=N/c1nc2ccccc2o1	0	0	?	?	?
O=c1c2cc([N+](=O)[O-])cc([N+](=O)[O-])c2[nH]n1-c1ccccc1	-	0	11µM	0	0
COc1ccc2nc(N3C(=O)/C(=C/c4ccccc4)NC3=S)sc2c1	0	0	10.7µM	0	0
O=C(CCc1nnc2n(Cc3ccccc3Cl)c(=O)c3ccccc3n12)Nc1ccccc1	0	-	0	-	-
O=C(Nc1ncc(Cc2ccccc2)s1)c1cccs1	4.47µM	?	1.07µM	0.501µM	1.26µM
CCN1CCN(c2csc3ccc(Br)cc3c2=O)CC1	-	-	13µM	-	-
